Several values for one entry are separate records, joined by “and”; a condition that tells them apart may be missing. Equal values may be shown once. Results filed as inconclusive are left out. The source holds several records for some structures; these can differ, active in one and inactive in another. Activity calls are given as the source filed them. Unless noted, calls come from the whole dose curve; as a rule, active = well fitted curve in the direction sought with a large enough effect in the repeat runs; inconclusive = weak or mixed curves; inactive = no such curve, though single readings can be large; an effect the other way counts as inactive or inconclusive.
Experiments:
[1] = qHTS assay to identify small molecule agonists of the estrogen receptor alpha (ER-alpha) signaling pathway in the presence of an antagonist - cell viability counter screen (AID 1259386);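 note: cells exposed to compounds for 22 h at 37 °C before the viability read; nearly all actives have a fitted effect of over 30% in size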; note: potency is the fitted concentration of half-maximal effect
Procedure, shortened: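 Read-out: CellTiter-Fluor fluorescence after 1hr reagent incubation, measured in the same wells as the luciferase readout. VM7Luc4E2 cells were exposed to 15 compound concentrations with 10.0nM ICI-182,780 for 22hr at 37C.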

[2] = target: Progesterone receptor (Homo sapiens) (UniProt P06401); assay: qHTS assay to identify small molecule agonists of the progesterone receptor (PR) signaling pathway (AID 1346784; calls by dose curve; note: nearly all actives have a fitted effect of over 30% in size)
Sequence of Progesterone receptor (Homo sapiens) (P06401 whole entry, looked up): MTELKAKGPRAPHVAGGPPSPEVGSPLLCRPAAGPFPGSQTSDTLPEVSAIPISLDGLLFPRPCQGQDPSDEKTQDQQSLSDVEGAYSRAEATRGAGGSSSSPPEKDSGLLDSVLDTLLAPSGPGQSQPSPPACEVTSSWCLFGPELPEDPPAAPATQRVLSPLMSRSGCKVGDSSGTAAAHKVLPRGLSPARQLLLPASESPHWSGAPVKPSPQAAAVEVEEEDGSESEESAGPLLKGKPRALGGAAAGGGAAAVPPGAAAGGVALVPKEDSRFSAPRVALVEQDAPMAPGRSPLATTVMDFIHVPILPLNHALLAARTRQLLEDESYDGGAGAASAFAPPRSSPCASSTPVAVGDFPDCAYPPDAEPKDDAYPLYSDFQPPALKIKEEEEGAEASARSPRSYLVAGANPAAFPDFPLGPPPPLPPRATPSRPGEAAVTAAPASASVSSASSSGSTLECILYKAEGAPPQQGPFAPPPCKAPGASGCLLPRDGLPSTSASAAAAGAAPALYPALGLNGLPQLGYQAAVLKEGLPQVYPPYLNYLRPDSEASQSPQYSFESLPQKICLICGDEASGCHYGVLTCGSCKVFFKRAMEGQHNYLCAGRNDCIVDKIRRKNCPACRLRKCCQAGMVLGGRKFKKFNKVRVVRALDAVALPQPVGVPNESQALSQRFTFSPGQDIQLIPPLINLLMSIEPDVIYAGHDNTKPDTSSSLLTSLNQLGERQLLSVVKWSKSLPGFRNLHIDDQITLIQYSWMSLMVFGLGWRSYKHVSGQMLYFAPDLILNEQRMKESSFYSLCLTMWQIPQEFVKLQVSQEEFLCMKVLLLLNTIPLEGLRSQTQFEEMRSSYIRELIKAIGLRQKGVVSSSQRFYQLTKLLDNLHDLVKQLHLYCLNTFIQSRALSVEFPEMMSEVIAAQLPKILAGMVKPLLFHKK
Procedure, shortened: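 Using charcoal-stripped serum (2%) to limit endogenous steroids, PR-UAS-bla HEK 293T cells received compounds for 16 hr at 37C after 6 hr plating; beta-lactamase FRET fluorescence was recorded following 2 hr substrate loading at room temperature.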

[3] = target: Progesterone receptor (Homo sapiens) (UniProt P06401); assay: qHTS assay to identify small molecule antagonists of the progesterone receptor (PR) signaling pathway (AID 1346795; active = well fitted inhibition curve with a large enough effect in the signal ratio in the repeat runs, not every such curve was filed as active; the % refers to the signal ratio; note: potency is the fitted concentration of half-maximal effect)
Procedure, shortened: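 Inhibition of R5020-induced (1 nM final) beta-lactamase reporter signal in PR-UAS-bla HEK293T cells was scored by FRET fluorescence after overnight (16 hr) compound treatment.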

[4] = qHTS assay to identify small molecule antagonists of the progesterone receptor (PR) signaling pathway - cell viability counter screen (AID 1346798); note: series mostly up to about 92 µM; nearly all actives have a fitted effect of over 50% in size
Procedure, shortened: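 ATP content as viability readout: CellTiter-Glo luminescence, 30 min room temperature, in PR-UAS-bla HEK293T cells after 16 hr compound/R5020 treatment at 37C and 5% CO2.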

[5] = qHTS assay to identify small molecule agonists of the progesterone receptor (PR) signaling pathway - cell viability counter screen (AID 1346799; calls by dose curve; note: nearly all actives have a fitted effect of over 45% in size)
Procedure, shortened: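 Cytotoxicity in PR-bla HEK293T cells: 16 h compound, 37C; CellTiter-Glo added post-FRET read; luminescence after 30 min RT.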

[6] = qHTS assay to identify small molecule agonists of the TGF-beta/Smad signaling pathway - cell viability counter screen (AID 1346829); note: top concentration of the series differs between compounds; nearly all actives have a fitted effect of over 45% in size
Procedure, shortened: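 Tox21 qHTS format: SBE-bla HEK 293T cells treated with DMSO-dissolved compounds for 5 hr; CellTiter-Glo luminescence after 30 min at room temperature.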

[7] = qHTS assay to identify small molecule agonists of the TGF-beta/Smad signaling pathway (AID 1346859; active = well fitted activation curve with a large enough effect in the signal ratio in the repeat runs, not every such curve was filed as active; the % refers to the signal ratio; note: series mostly up to about 77 µM)
Procedure, shortened: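 Stable Smad binding element-beta-lactamase HEK 293T cells; 5 hr compound exposure at 37 C under 5% CO2; 2 hr room-temperature substrate step; fluorescence excited at 405 nm, collected at 460 nm and 530 nm.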

[8] = target: Thyrotropin-releasing hormone receptor (Homo sapiens) (UniProt P34981); assay: qHTS assay to identify small molecule antagonists of the thyrotropin-releasing hormone receptor (TRHR) signaling pathway (AID 1346877; active = well fitted inhibition curve with a large enough effect in the repeat runs, not every such curve was filed as active; note: series mostly up to about 51 µM)
Sequence of Thyrotropin-releasing hormone receptor (Homo sapiens) (P34981 whole entry, looked up): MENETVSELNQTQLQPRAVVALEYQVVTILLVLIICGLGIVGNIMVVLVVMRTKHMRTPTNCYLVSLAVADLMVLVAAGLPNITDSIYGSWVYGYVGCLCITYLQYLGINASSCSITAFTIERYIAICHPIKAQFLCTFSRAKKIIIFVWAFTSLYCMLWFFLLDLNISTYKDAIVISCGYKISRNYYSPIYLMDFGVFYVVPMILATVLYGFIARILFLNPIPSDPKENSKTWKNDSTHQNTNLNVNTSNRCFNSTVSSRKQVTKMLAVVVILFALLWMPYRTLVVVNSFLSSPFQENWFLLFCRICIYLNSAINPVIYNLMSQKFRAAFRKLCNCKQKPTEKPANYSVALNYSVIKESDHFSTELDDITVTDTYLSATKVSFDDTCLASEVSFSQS
Procedure, shortened: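 HEK293/TRHR cells, 18 h, 37 °C; Ca2+ dye 2 h; cpd 5 min RT; TRH 1 nM final; fluorescence read 3 min, 1 s intervals; 15 concs, triplicate.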

[9] = target: Thyrotropin-releasing hormone receptor (Homo sapiens) (UniProt P34981); assay: qHTS assay to identify small molecule agonists of the thyrotropin-releasing hormone receptor (TRHR) signaling pathway (AID 1346891; calls by dose curve;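 note: HEK293 cells expressing TRHR with calcium dye readout; series mostly up to about 58 µM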)
Procedure, shortened: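 In 1536-format, 1500 TRHR-Hek293 cells per well grew 18 h, took up calcium dye for 2 h at 37 °C, received compound, and were read kinetically; 15-point titrations, triplicates.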

[10] = Human pregnane X receptor (PXR) small molecule agonists, qHTS cell viability counter screen (AID 1346977); note: nearly all actives have a fitted effect of over 50% in size
Procedure, shortened: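 Readout is CellTiter-Fluor fluorescence from PXR-Luc HepG2 cells. Plated cells rested 5hr, then were treated with compounds for 24hr at 37C and 5% CO2, with reagent present during the last hour.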

[11] = Caspase-3/7 induction in HepG2 cells by small molecules, qHTS assay (AID 1346978); note: nearly all actives have a fitted effect of over 15% in size
Procedure, shortened: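 Caspase-3/7 induction was measured by Caspase-Glo 3/7 luminescence (30 min, room temperature) after a 17 hr compound exposure of wild-type HepG2 cells seeded at 2,000 per well and pre-incubated 5 hr.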

[12] = Caspase-3/7 induction in CHO-K1 cells by small molecules, qHTS cell viability counter screen (AID 1346979); note: nearly all actives have a fitted effect of over 35% in size; note: potency is the fitted concentration of half-maximal effect
Procedure, shortened: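 To flag cytotoxic compounds, treated CHO-K1 wild-type cells were given CellTiter-Fluor at 16hr and read fluorescently after 1hr at 37C; the caspase-3/7 luminescence was measured in these same wells.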

[13] = Caspase-3/7 induction in CHO-K1 cells by small molecules, qHTS assay (AID 1346980); note: nearly all actives have a fitted effect of over 15% in size
Procedure, shortened: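 Luminescent Caspase-Glo 3/7 read (30min, room temperature) quantified apoptosis induction. Cells were wild-type CHO-K1, treated with compound for 17hr at 37 C and 5% CO2.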

[14] = target: Nuclear receptor subfamily 1 group I member 2 (Homo sapiens) (UniProt O75469); assay: Human pregnane X receptor (PXR) small molecule agonists, qHTS assay (AID 1346982); note: nearly all actives have a fitted effect of over 35% in size; note: potency is the fitted concentration of half-maximal effect
Sequence of Nuclear receptor subfamily 1 group I member 2 (Homo sapiens) (O75469 whole entry, looked up): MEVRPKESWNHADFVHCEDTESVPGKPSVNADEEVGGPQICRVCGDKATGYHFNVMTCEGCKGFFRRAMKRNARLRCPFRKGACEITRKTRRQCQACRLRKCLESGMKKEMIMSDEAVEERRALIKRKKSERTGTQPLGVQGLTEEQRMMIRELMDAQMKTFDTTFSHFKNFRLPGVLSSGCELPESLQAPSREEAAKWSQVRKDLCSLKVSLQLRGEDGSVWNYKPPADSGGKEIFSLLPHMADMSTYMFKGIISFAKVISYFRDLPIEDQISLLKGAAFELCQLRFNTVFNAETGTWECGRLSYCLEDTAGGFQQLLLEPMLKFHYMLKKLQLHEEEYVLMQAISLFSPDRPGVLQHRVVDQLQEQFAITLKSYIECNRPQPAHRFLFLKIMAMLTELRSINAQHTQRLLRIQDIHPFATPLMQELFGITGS
Procedure, shortened: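 HepG2 PXR-Luc reporter line, 5% charcoal-stripped FBS; 5 hr pre-incubation, compound (DMSO) 24 hr at 37 C/5% CO2; ONE-Glo 30 min RT; luminescence read-out.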

[15] = target: Acetylcholinesterase (Homo sapiens) (UniProt P22303); assay: Acetylcholinesterase (AChE) small molecule antagonists: colormetric cell-based qHTS assay (AID 1347395; calls by dose curve; note: nearly all actives have a fitted effect of over 30% in size)
Sequence of Acetylcholinesterase (Homo sapiens) (P22303 whole entry, looked up): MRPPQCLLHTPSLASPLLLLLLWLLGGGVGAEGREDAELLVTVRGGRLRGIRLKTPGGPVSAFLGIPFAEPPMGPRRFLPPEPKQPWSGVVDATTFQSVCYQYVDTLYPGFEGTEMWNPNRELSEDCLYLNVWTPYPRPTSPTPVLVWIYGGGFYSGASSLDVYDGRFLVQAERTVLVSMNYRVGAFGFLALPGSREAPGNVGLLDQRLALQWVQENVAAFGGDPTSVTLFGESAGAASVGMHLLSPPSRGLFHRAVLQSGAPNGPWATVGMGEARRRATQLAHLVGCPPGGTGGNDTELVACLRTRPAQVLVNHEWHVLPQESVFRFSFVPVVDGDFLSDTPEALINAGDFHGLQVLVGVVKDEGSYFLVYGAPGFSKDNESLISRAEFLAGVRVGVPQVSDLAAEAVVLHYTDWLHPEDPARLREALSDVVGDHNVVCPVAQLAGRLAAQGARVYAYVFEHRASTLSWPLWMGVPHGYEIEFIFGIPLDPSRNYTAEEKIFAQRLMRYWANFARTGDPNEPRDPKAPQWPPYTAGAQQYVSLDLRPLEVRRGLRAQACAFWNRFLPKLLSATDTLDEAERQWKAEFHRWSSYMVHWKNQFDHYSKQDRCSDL
Procedure, shortened: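 Neuroblastoma line SH-SY5Y supplied the enzyme; cells were preincubated with compound for 30 min at 37 C and 5% CO2. Acetylthiocholine with DTNB was then added for 90 min at 37 C, and thiocholine was measured by colour.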

[16] = Caspase-3/7 induction in HepG2 cells by small molecules, qHTS cell viability counter screen (AID 1346981); note: nearly all actives have a fitted effect of over 30% in size; note: potency is the fitted concentration of half-maximal effect
Procedure, shortened: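 Fluorescence read-out of live-cell protease activity (CellTiter-Fluor) after 1 hr with reagent. This was measured in the same wells as the caspase-3/7 luminescence, on HepG2 cells exposed to DMSO-dissolved compounds for 16 hr at 37 C.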

[17] = qHTS assay to identify small molecule antagonists of the TGF-beta/Smad signaling pathway - cell viability counter screen (AID 1346824); note: nearly all actives have a fitted effect of over 50% in size
Procedure, shortened: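 Cytotoxicity counter-screen run in the same wells as the beta-lactamase Smad reporter read: CellTiter-Glo luminescence after 30 min at room temperature. HEK 293T SBE-bla cells had 5 hr compound exposure at 37 C with TGF-beta1 (0.25 ng/mL stock).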

[18] = target: Nuclear receptor subfamily 1 group I member 2 (Rattus norvegicus) (UniProt Q9R1A7); assay: Rat pregnane X receptor (rPXR) activation by small molecules, qHTS assay (AID 1346983); details: rPXR luciferase reporter cells, One-Glo luminescence, 24 h; stronger effect = higher value; note: nearly all actives have a fitted effect of over 20% in size
Sequence of Nuclear receptor subfamily 1 group I member 2 (Rattus norvegicus) (Q9R1A7 whole entry, looked up): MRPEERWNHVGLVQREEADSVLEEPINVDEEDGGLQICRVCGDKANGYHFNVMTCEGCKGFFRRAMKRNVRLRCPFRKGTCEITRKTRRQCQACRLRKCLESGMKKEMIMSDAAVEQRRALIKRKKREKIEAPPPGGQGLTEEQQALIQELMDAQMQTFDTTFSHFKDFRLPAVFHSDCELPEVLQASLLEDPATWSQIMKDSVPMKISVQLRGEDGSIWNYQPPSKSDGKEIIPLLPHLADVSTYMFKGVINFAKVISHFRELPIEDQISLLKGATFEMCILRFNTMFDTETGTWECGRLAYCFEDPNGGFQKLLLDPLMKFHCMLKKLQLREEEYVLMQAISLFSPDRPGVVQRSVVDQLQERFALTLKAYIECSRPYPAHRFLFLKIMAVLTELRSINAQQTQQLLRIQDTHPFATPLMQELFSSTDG
Procedure, shortened: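 Luminescent readout (One-Glo luciferase, 30 min room temperature) followed 24 hr compound treatment at 37 C of rPXR cells plated 2,000 per well and preincubated 5hr; qHTS format with compounds delivered in DMSO.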

[19] = target: Nuclear receptor subfamily 1 group I member 2 (Homo sapiens) (UniProt O75469); assay: CYP3A4 induction through human pregnane X receptor (PXR) by small molecules, qHTS assay (AID 1346984); note: nearly all actives have a fitted effect of over 40% in size
Procedure, shortened: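 HepG2-derived DPX-2 line carrying PXR plus a CYP3A4-promoter luciferase reporter; cells plated 5 hr, compound-exposed 24 hr at 37C. CYP3A4 activity probed with 3uM (final) Luciferin-IPA for 3hr, then luciferase read after One-Glo.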

[20] = target: Nuclear receptor subfamily 1 group I member 2 (Homo sapiens) (UniProt O75469); assay: Human pregnane X receptor (PXR) activation by small molecules, qHTS assay (AID 1346985); note: nearly all actives have a fitted effect of over 40% in size
Procedure, shortened: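 DPX-2 cells (HepG2 co-transfected with a PXR response element and a CYP3A4-promoter luciferase construct) were seeded at 2,000 per well, rested 5 hr at 37C, then exposed to DMSO-dissolved compounds for 24 hr. Activation was read as luciferase luminescence.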
% is set by controls: 0 for no effect and ±100 for the full control effect.

c1ccc(NNc2ccccc2)cc1
inactive: Potency [1] | Potency [2] | Potency [3] | Potency [4] | Potency [5] | Potency [6] | outcome [7] | Potency [8] | Potency [9] | Potency [10] | Potency [11] | Potency [12] | Potency [13] | Potency [15]
inactive and 48.6 µM (active): Potency [14]

COc1ccc(C=O)cc1
inactive: Potency [1] | Potency [2] | Potency [3] | Potency [4] | Potency [5] | Potency [6] | outcome [7] | Potency [8] | Potency [9] | Potency [10] | Potency [11] | Potency [12] | Potency [13] | Potency [16] | Potency [14] | Potency [15]

c1nc[nH]n1
inactive: Potency [1] | Potency [2] | Potency [3] | Potency [4] | Potency [5] | Potency [6] | outcome [7] | Potency [10] | Potency [11] | Potency [12] | Potency [16] | Potency [14] | Potency [15]

CCN(N=O)C(N)=O
inactive: Potency [1] | Potency [2] | Potency [3] | Potency [4] | Potency [5] | Potency [6] | outcome [7] | Potency [8] | Potency [9] | Potency [10] | Potency [11] | Potency [12] | Potency [13] | Potency [16] | Potency [14] | Potency [15]

CCC(C)(C)c1ccc(O)cc1
inactive: Potency [1] | Potency [2] | Potency [3] | Potency [4] | Potency [5] | Potency [17] | Potency [6] | outcome [7] | Potency [9] | Potency [10] | Potency [13] | Potency [16] | Potency [14] | max activation [18] -0.805% | outcome [19] | outcome [20] | Potency [15]

C=C(C)C(=O)OCC1CO1 (stereo not given)
inactive: Potency [1] | Potency [2] | Potency [3] | Potency [4] | Potency [5] | Potency [6] | outcome [7] | Potency [9] | Potency [10] | Potency [11] | Potency [12] | Potency [13] | Potency [14] | Potency [15]

CC(C)c1ccc(CO)cc1
inactive: Potency [1] | Potency [2] | Potency [3] | Potency [4] | Potency [5] | Potency [17] | Potency [6] | outcome [7] | Potency [10] | Potency [11] | Potency [12] | Potency [16] | Potency [14] | Potency [15]

O=C(O)C(F)(F)C(F)(F)C(F)(F)C(F)(F)C(F)(F)C(F)(F)C(F)(F)F
inactive: Potency [1] | Potency [2] | Potency [3] | Potency [4] | Potency [17] | Potency [6] | outcome [7] | Potency [8] | Potency [9] | Potency [10] | Potency [11] | Potency [12] | Potency [16] | Potency [14] | Potency [15]

O=C(NC(=O)c1c(F)cccc1F)Nc1ccc(Cl)cc1
inactive: Potency [1] | Potency [2] | Potency [3] | Potency [4] | Potency [5] | Potency [6] | outcome [7] | Potency [10] | Potency [11] | Potency [12] | Potency [15]
2.44 µM (active) and inactive: Potency [14]

Nc1ccc(-c2ccc(N)c(N)c2)cc1N
inactive: Potency [2] | Potency [4] | Potency [5] | Potency [6] | outcome [7] | Potency [10] | Potency [11] | Potency [13]
active: Potency [1] 54.3 µM | Potency [3] 48.4 µM and 24.3 µM | Potency [12] 68.4 µM and 61.1 µM | Potency [16] 48.4 µM | Potency [14] 24.3 µM

CCN(CC)C(=O)SCc1ccc(Cl)cc1
inactive: Potency [1] | Potency [2] | Potency [4] | Potency [5] | Potency [6] | outcome [7] | Potency [9] | Potency [10] | Potency [11] | Potency [12] | Potency [13] | Potency [16] | Potency [15]
active: Potency [3] 25.1 µM and 27.3 µM | Potency [14] 56.1 µM

— PubChem BioAssay (Tox21)
